High-throughput results (PubChem BioAssay)
Compounds with a hit are over-represented: about 1.8% of the library has one in this group of screens.
NOD2 RIPK2 PPI: NOD2-RIPK2 protein interaction inhibition | O43353 | CHO BLA complementation NOD2-RIPK2, CCF4 ratio | inhibition, % at 4.98 µM | 0.38% of 360,000 active; in the data active means inhibition above about 21%;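 further: 0% = vehicle only and 100% = reference blocker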
Mcl1-Bid inh: disrupts binding of human Mcl-1 to Bid peptide; Q07820; TR-FRET Mcl-1/Bid-Dy647 peptide binding, 1536-well; inhibition, % at 21.7 µM; AID 1021; 0.97% of 220,000 active;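 active means compounds that cut the binding signal by more than half at the single screening dose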;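 further: His-tagged Mcl-1 with europium anti-His antibody binding Bid BH3 peptide; 0% = Mcl-1 plus peptide wells and 100% = peptide-only wells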
Target sequence (Q07820 whole entry, looked up): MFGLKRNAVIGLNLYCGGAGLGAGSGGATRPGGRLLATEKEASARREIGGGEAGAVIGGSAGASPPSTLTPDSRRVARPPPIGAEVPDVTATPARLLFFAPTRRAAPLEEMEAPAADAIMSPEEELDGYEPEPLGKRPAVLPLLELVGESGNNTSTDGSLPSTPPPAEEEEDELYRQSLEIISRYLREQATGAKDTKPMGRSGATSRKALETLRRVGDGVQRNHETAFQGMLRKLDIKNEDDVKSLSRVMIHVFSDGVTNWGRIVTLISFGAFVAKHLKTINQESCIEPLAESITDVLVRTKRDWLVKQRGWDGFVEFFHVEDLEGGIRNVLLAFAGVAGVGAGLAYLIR
TLR4 MyD88 comp: blocks binding of human TLR4 to MyD88. inhibition, % at 8.4 µM. HeLa CL3-4 TLR4/MyD88 BLA complementation, FRET ratio. 0.18% of 200,000 active; in the data active means inhibition above about 25%;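 further: 0% = vehicle and 100% = reference inhibitor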
Mcl-1 Bim block: disrupts Bim peptide binding to human Mcl-1; Q07820; Bead-based flow cytometry, Bim peptide-Mcl-1 binding; inhibition, % at 10 µM; 0.1% of 190,000 active; AID 1009; in the data active means inhibition above about 40%;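 further: 0% = no compound tracer wells and 100% = peptide blocker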
TLR9-MyD88 block: blocks human TLR9 binding to MyD88; Q9NR96+Q99836; CHO BLA complementation TLR9-MyD88, CCF4 FRET ratio; inhibition, % at 4.98 µM; 0.21% of 340,000 active; AID 504734;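 active means inhibition above the mean over all tested compounds plus 3 SD, cut at about 21% in these data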;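 further: 0% = DMSO only wells and 100% = clavulanate BLA inhibitor control wells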
Mcl1-Noxa inh: disrupts binding of human Mcl-1 to Noxa peptide. inhibition, % at 21.7 µM. TR-FRET Mcl-1/Noxa peptide binding, 2 h. AID 1022. 1.5% of 220,000 active;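 active means compounds that cut the protein-peptide binding signal by more than 50% relative to plate controls in a single-dose test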;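 further: His-tagged Mcl-1 with rhodamine Noxa BH3 peptide and terbium anti-His antibody; 0% = Mcl-1 plus Noxa peptide wells and 100% = peptide-only wells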
The depositor's hits bear a star.

How did COc1ccc2[nH]c3c(=O)n(Cc4ccc(C(=O)N5CCC(C(N)=O)CC5)cc4)c(=S)[nH]c3c2c1 do in these assays?
NOD2 RIPK2 PPI: -4; Mcl1-Bid inh: -156; TLR4 MyD88 comp: -8; Mcl-1 Bim block: 0; TLR9-MyD88 block: 15; Mcl1-Noxa inh: 61*

Results for CCn1nc(C)c(CN2CCC(C(=O)Nc3cccc(-c4cccc(Cl)c4)c3)CC2)c1C ?
NOD2 RIPK2 PPI: 18; TLR9-MyD88 block: 1

Results for C(=C\c1ccco1)/c1ccc2ccccc2n1 ?
NOD2 RIPK2 PPI: -3; Mcl1-Bid inh: -87; Mcl1-Noxa inh: 74*

How did O=C(O[C@@H]1OC2COC(=O)c3cc(O)c(O)c(O)c3-c3c(cc(O)c(O)c3O)C(=O)O[C@@H]([C@H]1O)[C@@H]2O)c1cc(O)c(O)c(O)c1 do in these assays?
NOD2 RIPK2 PPI: -6; Mcl1-Bid inh: -29; TLR4 MyD88 comp: 1; Mcl-1 Bim block: 11; TLR9-MyD88 block: -3; Mcl1-Noxa inh: 113*

What do the screens show for `CC(/C=C1\SC(=S)N(CCCC(=O)Nc2ccc(C(=O)O)c(O)c2)C1=O)=C\c1ccccc1`?
Mcl1-Bid inh: 94*; TLR4 MyD88 comp: -21; Mcl-1 Bim block: -4; Mcl1-Noxa inh: 111*

Results for CCOC(=O)CSC(=S)NC(=O)c1ccc(OC)cc1 ?
NOD2 RIPK2 PPI: -42; Mcl1-Bid inh: -95; TLR4 MyD88 comp: 3; Mcl-1 Bim block: -7; TLR9-MyD88 block: -4; Mcl1-Noxa inh: 56*

Results for O=C(O)/C=C/C(=O)N1CCc2ccccc21 ?
NOD2 RIPK2 PPI: -4; Mcl1-Bid inh: -45; TLR4 MyD88 comp: -9; Mcl-1 Bim block: 1; TLR9-MyD88 block: -12; Mcl1-Noxa inh: 1

How did C[C@H](CO)N1C[C@H](C)[C@@H](CN(C)Cc2ccc(Oc3ccccc3)cc2)Oc2c(NS(=O)(=O)c3cn(C)cn3)cccc2C1=O do in these assays?
NOD2 RIPK2 PPI: -18; TLR9-MyD88 block: -2

Results for CCc1cc2cc(C)cc(C)c2[nH]c1=S ?
NOD2 RIPK2 PPI: 2; Mcl1-Bid inh: 26; TLR4 MyD88 comp: -8; Mcl-1 Bim block: 0; TLR9-MyD88 block: -3; Mcl1-Noxa inh: 60*

How did Nc1ccccc1Nc1ccccc1 do in these assays?
NOD2 RIPK2 PPI: 3; Mcl1-Bid inh: 75*; TLR4 MyD88 comp: -1; Mcl-1 Bim block: 0; TLR9-MyD88 block: 0; Mcl1-Noxa inh: 52*

Results for Cc1ccc(NC(=O)CN2C(=O)S/C(=C/c3ccc(O)c([N+](=O)[O-])c3)C2=O)cc1C ?
NOD2 RIPK2 PPI: -2; Mcl1-Bid inh: 21; TLR4 MyD88 comp: -6; Mcl-1 Bim block: -3; TLR9-MyD88 block: -7; Mcl1-Noxa inh: 73*

Results for CN(C)c1ccc(NC(=O)COC(=O)Cn2nnc3ccccc32)cc1 ?
NOD2 RIPK2 PPI: 1; Mcl1-Bid inh: -25; TLR4 MyD88 comp: -3; Mcl-1 Bim block: -5; TLR9-MyD88 block: 9; Mcl1-Noxa inh: 71*

How did O=S(=O)(Nc1ccc2c(c1)OCCO2)c1cccc2nsnc12 do in these assays?
NOD2 RIPK2 PPI: -5; Mcl1-Bid inh: 61*; TLR4 MyD88 comp: -6; Mcl-1 Bim block: -1; TLR9-MyD88 block: -6; Mcl1-Noxa inh: 26

What do the screens show for `COc1cc2c(cc1OC)-c1cc(NC3CCCCCCC3)nc(=O)n1CC2`?
NOD2 RIPK2 PPI: 2; Mcl1-Bid inh: 100*; TLR4 MyD88 comp: -3; Mcl-1 Bim block: 15; TLR9-MyD88 block: -6; Mcl1-Noxa inh: 18

What do the screens show for `Cc1cc(C)c(NC(=O)CNC(=O)c2ccccc2OCc2c(C)noc2C)c(C)c1`?
NOD2 RIPK2 PPI: 1; TLR9-MyD88 block: -1

How did O=C(O)CCCN1C(=O)/C(=C/c2cn(-c3ccccc3)nc2-c2cccs2)SC1=S do in these assays?
NOD2 RIPK2 PPI: 6; Mcl1-Bid inh: 78*; TLR4 MyD88 comp: -8; Mcl-1 Bim block: -1; TLR9-MyD88 block: 6; Mcl1-Noxa inh: 87*

How did CCOC(=O)Cc1csc(NC(=O)CSc2nnnn2-c2ccc(C)c(C)c2)n1 do in these assays?
NOD2 RIPK2 PPI: 0; Mcl1-Bid inh: 80*; TLR4 MyD88 comp: 4; Mcl-1 Bim block: -3; TLR9-MyD88 block: 2; Mcl1-Noxa inh: -19

How did Cc1cc(NC(=O)CSc2nc(-c3ccccc3)cs2)no1 do in these assays?
NOD2 RIPK2 PPI: 1; Mcl1-Bid inh: 3; TLR4 MyD88 comp: 5; Mcl-1 Bim block: -1; TLR9-MyD88 block: -2; Mcl1-Noxa inh: -3

Results for CCc1c(C)sc(NC(=O)CC#N)c1C#N ?
NOD2 RIPK2 PPI: -8; Mcl1-Bid inh: -81; TLR4 MyD88 comp: 4; Mcl-1 Bim block: 1; TLR9-MyD88 block: -4; Mcl1-Noxa inh: 62*

What do the screens show for `COC(=O)/C=C(\C)N=Nc1c(O)[nH]c2ccccc12`?
NOD2 RIPK2 PPI: 14; Mcl1-Bid inh: 34; TLR9-MyD88 block: -1; Mcl1-Noxa inh: 52*

Results for Cc1ccc(-c2nc3ncccn3c2Nc2ccccc2C)o1 ?
NOD2 RIPK2 PPI: 5; Mcl1-Bid inh: -38; TLR4 MyD88 comp: 21; Mcl-1 Bim block: -3; TLR9-MyD88 block: 0; Mcl1-Noxa inh: 14

How did COc1cc(NC(=O)c2ccccc2F)c(OC)cc1NC(=O)CN1CCCCC1 do in these assays?
NOD2 RIPK2 PPI: -4; TLR9-MyD88 block: 3

How did COc1ccccc1C(=O)CN1C(=O)NC2(CCCCCC2)C1=O do in these assays?
NOD2 RIPK2 PPI: -3; TLR9-MyD88 block: -11

Results for O=C1c2ccccc2/C(=C\c2ccc(Br)s2)N1c1ccccc1 ?
NOD2 RIPK2 PPI: -1; TLR9-MyD88 block: -26

How did O=S(=O)(Nc1ccc(N2CCCCC2)cc1)c1ccc(F)c(F)c1 do in these assays?
NOD2 RIPK2 PPI: 0; Mcl1-Bid inh: -41; TLR4 MyD88 comp: 16; Mcl-1 Bim block: 5; TLR9-MyD88 block: -7; Mcl1-Noxa inh: 51*

Results for O=C(NC(=S)NCCc1ccccc1)c1cccc(Cl)c1 ?
NOD2 RIPK2 PPI: 3; TLR9-MyD88 block: 11

Results for O=c1c2ccccc2sc2nc(C3CCCCC3)n(Cc3ccco3)c(=O)c12 ?
NOD2 RIPK2 PPI: 5; Mcl1-Bid inh: 67*; TLR4 MyD88 comp: 21; Mcl-1 Bim block: 4; TLR9-MyD88 block: 4; Mcl1-Noxa inh: -30

How did Nc1nn2c(-c3ccccc3)cc(=O)[nH]c2c1N=Nc1ccc(Br)cc1 do in these assays?
NOD2 RIPK2 PPI: -3; Mcl1-Bid inh: 36; TLR4 MyD88 comp: -6; Mcl-1 Bim block: 1; TLR9-MyD88 block: -4; Mcl1-Noxa inh: 92*

Results for O=Cc1ccc2c(c1)OCCOCCOCCOCCO2 ?
NOD2 RIPK2 PPI: -2; TLR9-MyD88 block: -10

How did Fc1ccc(NC(=S)N/N=C/c2cccc(Br)c2)c(F)c1 do in these assays?
NOD2 RIPK2 PPI: -1; Mcl1-Bid inh: 97*; TLR4 MyD88 comp: -5; Mcl-1 Bim block: -2; TLR9-MyD88 block: 11; Mcl1-Noxa inh: -1
